# The list is not random: actives were taken first. Their share in the collection is about 2.5%.
# Pol eta inh: qHTS for Inhibitors of Polymerase Eta. recombinant Pol eta, fluorescent DNA replication assay. DNA polymerase eta (Homo sapiens), Q9Y253. Potency, µM (doses to about 114 µM), for the others: at the highest dose activity change, negative = inhibition, most hits filed as inhibitors. AID 588591, 2011. 390,000 compounds, 1.2% hits; further: on the % scale 0 is the no-effect control and ±100 the full control effect
#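 Pol eta at 10 nM preincubated with compounds 15 min at room temperature; reaction started with fluorescent substrate (50 nM final) and read kinetically at 0 and 10 min.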
# POLB inh: qHTS Assay for Inhibitors of DNA Polymerase Beta | P06746 | Pol beta primer extension/strand displacement, fluorescence kinetic | Potency, µM (titrated, usually from 114 µM), inactives show at the highest dose activity change, negative = inhibition, most hits filed as inhibitors | 340,000 compounds, 1.3% hits | AID 485314, 2010; further: on the % scale 0 is the no-effect control and ±100 the full control effect
#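 Human Pol beta at 10 nM; strand-displacement substrate 50 nM final. Compound exposure 15 min at room temperature before start, reaction 10 min at room temperature.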
# Pol iota inh: qHTS for Inhibitors of Polymerase Iota | DNA polymerase iota (Homo sapiens), Q9UNA4 | Pol iota fluorescent replication assay, 10 min | Potency, µM (top dose mostly 115 µM), for the others: at the top dose activity, negative = inhibition, actives largely listed as inhibitors | 390,000 compounds, 1% hits | AID 588590, 2011
# Target sequence (Q9UNA4 whole entry, looked up): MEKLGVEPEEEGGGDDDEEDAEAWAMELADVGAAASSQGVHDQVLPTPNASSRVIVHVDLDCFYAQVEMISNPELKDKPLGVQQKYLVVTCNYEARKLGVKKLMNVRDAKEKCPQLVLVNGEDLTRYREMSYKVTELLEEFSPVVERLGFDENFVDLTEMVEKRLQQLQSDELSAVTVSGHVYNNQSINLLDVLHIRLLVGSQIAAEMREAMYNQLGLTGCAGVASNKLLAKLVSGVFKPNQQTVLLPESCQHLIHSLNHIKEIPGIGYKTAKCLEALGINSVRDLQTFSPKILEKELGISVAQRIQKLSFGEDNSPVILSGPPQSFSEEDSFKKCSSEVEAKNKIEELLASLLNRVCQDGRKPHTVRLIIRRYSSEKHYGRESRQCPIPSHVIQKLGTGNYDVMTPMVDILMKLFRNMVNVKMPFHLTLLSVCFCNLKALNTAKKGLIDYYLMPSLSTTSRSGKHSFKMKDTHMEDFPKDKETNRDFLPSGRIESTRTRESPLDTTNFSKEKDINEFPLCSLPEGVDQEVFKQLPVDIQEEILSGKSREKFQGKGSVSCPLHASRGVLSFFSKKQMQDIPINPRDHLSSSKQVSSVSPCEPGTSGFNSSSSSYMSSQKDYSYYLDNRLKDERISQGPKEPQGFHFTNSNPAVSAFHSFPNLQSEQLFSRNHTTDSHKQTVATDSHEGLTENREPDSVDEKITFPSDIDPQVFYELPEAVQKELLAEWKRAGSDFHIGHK
#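 Pol iota at 10 nM preincubated 15 min with compounds at room temperature; reaction started with fluorescent substrate, 50 nM final. Fluorescence read kinetically at 0 and 10 min; buffer-only wells as negative control.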
# POLK inh: qHTS for Inhibitors of Polymerase Kappa. Potency, µM (titrated, usually from 107 µM), for inactives: top-dose activity, negative = inhibition, hits mostly inhibitors. DNA polymerase kappa (Homo sapiens), Q9UBT6. AID 588579, 2011. purified Pol kappa, fluorescent DNA synthesis assay, 10 min. 400,000 compounds, 0.53% hits; further: on the % scale 0 is the no-effect control and ±100 the full control effect
#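 Kinetic fluorescence readout at 0 and 10 min followed reaction start with substrate at 50 nM final. Beforehand, enzyme (10 nM Pol kappa) stood 15 min with compound at room temperature; buffer-only wells were negative controls.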
# WRN helicase inh: qHTS for Inhibitors of WRN Helicase; WRN helicase unwinding, fluorescent forked duplex, kinetic; 360,000 compounds, 0.46% hits; Potency, µM (highest dose often 114 µM), inactives show at the highest dose activity change, negative = inhibition, most hits filed as inhibitors; Bifunctional 3'-5' exonuclease/ATP-dependent helicase WRN (Homo sapiens), Q14191; further: on the % scale 0 is the no-effect control and ±100 the full control effect; nearly all actives have a fitted effect of over 55% in size
#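 Primary qHTS, 1536-well format. 20 nM WRN + compound, 15 min RT; start with 100 nM forked fluorophore/quencher duplex, 2 mM ATP (final); kinetic read ex 525/em 598 nm.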
# L3MBTL1 inh: qHTS Assay for the Inhibitors of L3MBTL1. Lethal(3)malignant brain tumor-like protein 1 (Homo sapiens), Q9Y468. 230,000 compounds, 0.66% hits. AlphaScreen L3MBTL1–H3K9me1 peptide binding. Potency, µM (highest dose often 57.1 µM), without a hit: at the top dose activity, negative = inhibition, actives largely listed as inhibitors; further: on the % scale 0 is the no-effect control and ±100 the full control effect; nearly all actives have a fitted effect of over 60% in size
#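 L3MBTL1 (50 nM) pre-complexed 30 min with biotinylated H3(1-15)K9me1 peptide (75 nM), then compounds added for 30 min at room temperature; AlphaScreen streptavidin donor/nickel chelate acceptor beads (10 ug/mL final) read after 30 min dark incubation.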
# The depositor's hits bear a star; u = inconclusive; x = no result given; ! = not confirmed by another sample; [ ] = dose if it differs, or a comment. The call rests on the fitted dose curve; in most records, active means well fitted curve in the direction sought with a large enough effect; inconclusive means small, poorly fitted or top-dose-only effect, or another doubt; inactive means no such curve, though single readings can be large; an effect the other way counts as inactive or inconclusive. Potency means the concentration at half of the fitted maximal effect.
SMILES,Pol eta inh,POLB inh,Pol iota inh,POLK inh,WRN helicase inh,L3MBTL1 inh
O=C(Cc1ccccc1)N/N=C/c1ccc(OCC(=O)Nc2ccccc2)cc1,u,28µM*,-11%,-9%,-22%,6%
Cc1ccc(/C=c2\sc3nc(-c4cccs4)nn3c2=O)o1,u,18µM*,u,u,-4%[11.6 µM],u
O=C(COc1ccccc1F)OCc1cc(=O)n2nc(-c3cccs3)sc2n1,-28%,32µM*,u,-16%,x,x
O=[N+]([O-])c1ccc2cn[nH]c2c1,-17%,51%,31%,-5%,0%,-1%
CCn1nnc2sc3c(c2c1=O)CCC(C)C3 (stereo not given),-9%,40%,10%,-10%,0%,7%
S=C(Nc1ccccc1)Nc1nc2ccccc2n1CCOc1ccc(Br)cc1,-17%,-4%,15%,-13%,-19%[57.1 µM],6.3µM*
[N-]=C=C1C(=O)NC(=O)C([n+]2ccc(-c3ccncc3)cc2)C1c1ccccc1C(F)(F)F (stereo not given),-25%,-1%,16µM*,-12%,-14%,x
Cc1oc(-c2ccccc2Cl)nc1CS(=O)CC(=O)NCc1ccc(Cl)cc1 (stereo not given),-6%,-7%,79µM*!,-7%,-5%,x
COc1ccc(CSCC(=O)N/N=C/c2ccc(OCC(=O)N3CCCCC3)cc2)cc1,2%,-7%,u,-9%,-8%,x
CCOc1cc(/C=C2\C(=O)N(c3ccc(C(N)=O)cc3)N=C2C)ccc1OC(=O)c1cccs1,50µM*,0%,u,-5%,u,-17%
Cc1cc([N+](=O)[O-])cc(/C=N\NC(=O)C2COc3ccccc3O2)c1O (stereo not given),-17%,2%,59%,1%,0%,25µM*
CCCC1Cc2nc(Cl)c(C#N)cc2CO1 (stereo not given),u,45µM*,u,-30%,-13%,-5%
Cc1cc(=O)cc2oc3cc(N)c(-c4c(C)cc(O)cc4O)c(C)c3nc1-2,x,x,x,4.5µM*,x,x
CCCn1c(SCC(=O)N2CCN(C(C)=O)CC2)nc2sc3c(c2c1=O)CCC3,-1%,1%,-20%,-12%,2%,x
Cc1ccc(-n2c(SCc3cc(=O)n4ccsc4n3)nnc2-c2cccnc2)c(C)c1,4%,18µM*,u,-9%,-9%[57.1 µM],u
Cn1c(SCC(=O)N/N=C/c2ccco2)nc2ccccc21,3%,-13%,25%,-1%,5%,-1%
C=CCc1ccccc1OCCSc1nc(-c2ccccc2F)nc2cc(=O)[nH]n12,u,10µM*,u,-39%,x,x
O=C(Cc1cccs1)Nc1nnc(Cc2ccc(F)cc2)s1,x,40µM*,x,x,x,x
O=C(CSc1nnc(-c2ccco2)n1Cc1ccccc1)c1ccccc1,u,5%,2%,-15%,-13%,-5%
O=C(Nc1ccccc1C(F)(F)F)C1CCN(c2nnc(-n3cccc3)s2)CC1,-7%,u,8%,-3%,x,x
CCOC(=O)Cc1csc(SCn2nnc3ccccc3c2=O)n1,-7%,-17%,-4%,6%,8%,-1%
Cc1ccc(Cn2c(=O)c3cccnc3n(CC(=O)Nc3cccc(C(F)(F)F)c3)c2=O)cc1,u,-125%,89µM*!,-30%,0%,6%
O=C(/C=C/c1ccco1)c1ccccc1O,-12%,2%,50%,3%,5%[57.1 µM],-9%
CCc1cc[n+](CC(=O)Nc2ccc(Cl)cc2Cl)cc1,-6%,31%,-5%,-14%,6%,x
CC1=C(C(=O)OCC2CCCO2)C(c2ccncc2)C2=C(CC(C)(C)CC2=O)N1 (stereo not given),-14%,-30%,13%,-13%,9%,-12%[11.4 µM]
SMILES,Pol eta inh,POLB inh,Pol iota inh,POLK inh,WRN helicase inh,L3MBTL1 inh
COc1ccc(N2C(=O)/C(=C\c3ccco3)N=C2SCC(=O)N(C(C)C)C(C)C)cc1Cl,-10%,56µM*,5%,-11%,3%,-13%
NS(=O)(=O)c1ccc(N=Nc2c(O)c(C(=O)O)cc3ccccc23)cc1,40µM*,35µM*,u,-9%,-9%[11.6 µM],-25%
O=C(N/N=C/c1cccc(Cl)c1Cl)Nc1ccccc1,-5%,18%,16%,-11%,-5%,-3%
Cn1c(=O)c2[nH]c(SCCN3CCOCC3)nc2n(C)c1=S,7%,x,18µM*,-18%,-35%,x
CCOc1ccc(NC(=O)CSc2oc(-c3ccc(C)cc3)nc2S(=O)(=O)c2ccc(C)cc2)cc1,79µM*,3.2µM*,10%,1%,x,x
Cc1[nH]c(=O)c(C(=O)/C=C/c2ccccc2F)c2c1CCCC2,u,-1%,18µM*,-9%,-8%,-3%
CCOc1ccc(NCc2cccn2-c2nnc(N3CCC(C(=O)NCC(C)c4ccccc4)CC3)s2)cc1 (stereo not given),x,0%,13%,-4%,x,x
CCOC(=O)c1cccc(N2C(=O)c3ccccc3S2(=O)=O)c1,-17%,8%,14%,-13%,6%,13%
COc1ccc2cc3c(N)nn(C(=O)c4ccc(OC)c(OC)c4)c3nc2c1,u,16µM*,-3%,-7%,x,14%
CC[N+]1(C)CCC(O)(c2ccc(OC)cc2)C(C(=O)c2ccc(OC)cc2)C1 (stereo not given),u,x,u,-8%,10µM*,x
Cc1ccc(NC(=O)C2CCCN2C(=O)OCc2ccccc2)cc1F (stereo not given),-9%,30%,u,79µM*,2%[11.6 µM],x
CNc1ccc(Br)cc(C(=O)/C=C/c2cccc(OC)c2OC)c1=O,2%,20µM*,x,-10%,11%,u
COc1ccc(CCNC(=O)CCCn2nc(C)c3sc4ccccc4c3c2=O)cc1OC,-13%,35µM*,-13%,-43%,x,x
COC(=O)c1ccc(CSc2nnc(NC(=O)C3CC(=O)N(c4ccc5c(c4)OCCO5)C3)s2)cc1 (stereo not given),u,28µM*,u,-28%,-31%,u
O=C(COc1ccc2ccccc2c1)NNC(=O)Nc1ccccc1F,u,35µM*,79µM*,-11%,-32%,x
CC(C)(C)OC(=O)N1CCC(c2cc(=O)n3[nH]cc(C(=O)Nc4ccc(F)c(Cl)c4)c3n2)CC1,-1%,-21%,u,-11%,-2%,0%
CCOC(=O)c1ccc(NC(=O)Cn2c(=O)cc(C)c3c(C)nn(-c4ccc(CC)cc4)c32)cc1,1%,12%,-12%,0%,x,x

# Assay outcomes as filed in PubChem.
